Source: PubChem (National Center for Advancing Translational Sciences (NCATS))
In the library only some 7.3% were active in any assay of this set; here they are far more common.
VACV Venus inh: vaccinia inhibition (Venus reporter); 330,000 compounds, 0.46% hits; AID 720580; Potency, µM (doses to about 36.5 µM), most hits filed as inhibitors; Vaccinia virus Venus reporter expression, fluorescence; calls by dose curve; tested in A549 cells; also: nearly all actives have a fitted effect of over 30% in size
Vaccinia mCherry: vaccinia inhibition (mCherry reporter). Vaccinia virus mCherry reporter infection, fluorescence. Potency, µM (highest dose often 36.5 µM), usual class: inhibitors. 310,000 compounds, 0.63% hits. AID 720579; calls by dose curve; tested in A549 cells; also: nearly all actives have a fitted effect of over 35% in size
FMDV inh: antivirals against foot and mouth disease virus; FMDV antiviral cell-based qHTS; Potency, µM (top dose mostly 57.9 µM), actives largely listed as inhibitors; 410,000 compounds, 1.2% hits; AID 1159524; calls by dose curve; tested in HEK293T cells; also: read-out not given here; nearly all actives have a fitted effect of over 45% in size
HCV inh: blocks hepatitis C virus; Huh7.5.1 HCVcc-Cre infection, luciferase reporter, 44 h; Potency, µM (highest dose often 41.8 µM), actives largely listed as inhibitors; 340,000 compounds, 3.4% hits; active = well fitted inhibition curve with a large enough effect; inconclusive = small, poorly fitted or top-dose-only effect, or another doubt; inactive = no such curve, though single readings can be large or run the other way
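Antiviral activity was scored by luciferase reporter output from cells infected with HCVcc-Cre (~0.5 moi) in presence of compound, 44 h infection period, cells seeded 1,000/well 4 h prior.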
HCMV antiviral: inhibitors of human cytomegalovirus | AID 1259415 | activity change, negative = inhibition, % at 57.5 µM | 410,000 compounds, 4.5% hits | HFF cells, HCMV-luciferase reporter, 72 h; active compounds read low; in the data active = activity change below about -60%; inconclusive = no clear call, values can overlap the other calls; inactive = above about -39%
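Compounds were evaluated in HFFs infected with an HCMV luciferase reporter virus (MOI 1 PFU/cell). Luciferase in lysates collected 72 h post infection served as the replication measure.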
Large screens that a line does not name were inactive; ! = not active in a repeat.

COC(=O)c1ccc(-c2cc3onc(-c4ccccc4)c3c(=O)n2C)cc1	none
CCOc1ccc(N(CC(=O)NC2CCCC2)S(=O)(=O)c2ccccc2)cc1	HCMV antiviral -64
CCC(Sc1nc2ccsc2c(=O)n1Cc1ccc(C(=O)O)cc1)C(=O)Nc1cc(Cl)ccc1C (stereo unspecified)	HCMV antiviral -95 (no result: HCV inh)
CCOc1ccccc1NC(=O)c1nc(S(=O)(=O)Cc2ccccc2F)ncc1Cl	none (no result: FMDV inh, HCV inh, HCMV antiviral)
CCCCN(C(=O)CSc1nncn1-c1ccccc1)c1c(N)n(Cc2ccccc2)c(=O)[nH]c1=O	HCMV antiviral -61.7 (no result: VACV Venus inh, Vaccinia mCherry)
O=C(COc1ccccc1)NC(=S)Nc1cccc(NC(=O)c2ccccc2Cl)c1	HCMV antiviral -64.1
O=C(NCc1ccccc1Cl)c1ccc(S(=O)(=O)Nc2cccc(C(F)(F)F)c2)cc1	HCMV antiviral -66
CC(C)(Oc1ccc(Cl)cc1)C(=O)Nc1ccncc1	VACV Venus inh inconclusive, FMDV inh inconclusive, HCV inh 11µM (no result: Vaccinia mCherry)
O=C(Nc1ccc(N2CCCCC2)cc1)c1ccc([N+](=O)[O-])o1	Vaccinia mCherry inconclusive, HCV inh inconclusive, HCMV antiviral -96
COc1ccc(OC)c(NC2=C(c3ccccc3)C(=O)c3ccccc32)c1	Vaccinia mCherry inconclusive, HCMV antiviral -63 (no result: HCV inh)
OC1(c2cccc(C(F)(F)F)c2)CCN(c2ncnc3c2[nH]c2ccccc23)CC1	VACV Venus inh inconclusive, Vaccinia mCherry inconclusive, FMDV inh 28.2µM, HCV inh inconclusive
O=C(NCCc1csc(-c2cccc(F)c2)n1)c1cccs1	none (no result: HCV inh)
CC(C)c1ccc(C(=O)CC2(O)C(=O)N(CCc3ccccc3)c3ccc(Cl)cc32)cc1 (stereo unspecified)	Vaccinia mCherry inconclusive, HCMV antiviral -105.2 (no result: HCV inh)
COc1ccc(/C=C2/SC(=S)N(CCCC(=O)N3CCN(C)CC3)C2=O)cc1	VACV Venus inh inconclusive, Vaccinia mCherry inconclusive, HCMV antiviral -99.6
O=C1c2ccccc2-c2onc3ccc(NCCCn4ccnc4)c1c23	HCV inh 13µM (no result: FMDV inh, HCMV antiviral)
CCNC(=O)c1ccc2nc(-c3ccccc3)c(-c3ccccc3)nc2c1	none (no result: FMDV inh, HCV inh, HCMV antiviral)
O=C(Nc1cccc2cccnc12)c1csc([C@@H]2O[C@H](CO)[C@H](O)[C@H](O)[C@H]2O)n1	HCMV antiviral -99.3 (no result: HCV inh)
COCCNC(=S)N1CCN(c2nc(-c3cccc(OC)c3)cs2)CC1	Vaccinia mCherry inconclusive, HCV inh 13µM
CCOC(=O)c1ccccc1NC(=O)c1cnc(N2CCOCC2)c2ccccc12	none (no result: HCV inh)
O=C(Cc1ccc(Cl)cc1)Nc1ccncc1	FMDV inh inconclusive, HCV inh 10µM, HCMV antiviral inconclusive
Cc1cccc(-c2nc(CCNC(=O)c3ccco3)cs2)c1	HCMV antiviral -68! (no result: HCV inh)
COc1ccc(C(=O)NCc2cc(C)nc3ccccc23)cc1OC	FMDV inh inconclusive, HCV inh inconclusive
Cc1cc([N+](=O)[O-])ccc1NC(=O)c1cccc(NC(=O)C(C)C)c1	HCV inh 11µM
CN(C)c1ccc(-c2csc(C(C)(O)c3ccc(F)c(F)c3)n2)cc1 (stereo unspecified)	HCMV antiviral -63.8 (no result: HCV inh)
Cc1ccc(NC(=O)COC(=O)c2cccc3c2C(=O)c2ccccc2C3=O)c(C)c1	HCV inh inconclusive, HCMV antiviral -66.9
Nc1ncc(-c2ccccc2)c(-c2ccc(OCc3ccccc3)cc2O)n1	Vaccinia mCherry inconclusive, HCV inh 1.8µM, HCMV antiviral inconclusive
COc1ccc(Nc2nc3ccccc3c(=O)[nH]2)cc1	none
COc1cccc(C(=O)/C=C/Nc2ccc(S(=O)(=O)Nc3cccc(C(C)=O)c3)cc2)c1	VACV Venus inh inconclusive, HCV inh inconclusive (no result: Vaccinia mCherry)
C[C@H](CO)N1C[C@H](C)[C@@H](CN(C)C(=O)Nc2ccc(C(F)(F)F)cc2)Oc2c(NC(=O)Nc3ccccc3)cccc2C1=O	VACV Venus inh inconclusive
Cc1cc(C)cc(N2C(=O)CSC23C(=O)N(CC(=O)NCCc2ccccc2)c2ccccc23)c1 (stereo unspecified)	none (no result: HCV inh)
Cc1cc(-c2ccc(S(=O)(=O)Nc3ccccc3F)s2)on1	none (no result: HCV inh)
COc1ccc(OC)c(CNC(=O)Cn2nc(C)c3nn(-c4ccc(Cl)cc4)c(C)c3c2=O)c1	none (no result: HCV inh)
O=S1(=O)CCOC[C@H](Cc2ccccc2)N1Cc1ccc(F)cc1	VACV Venus inh inconclusive, HCMV antiviral -67
COc1ccc(NC(=O)Nc2cccc3c2O[C@H](CN(C)C(=O)Nc2ccccc2)[C@@H](C)CN([C@H](C)CO)C3=O)cc1	none
Fc1cccc(Nc2nc(-c3ccncc3)nc3ccccc23)c1	FMDV inh 25µM, HCV inh inconclusive (no result: VACV Venus inh, Vaccinia mCherry)
O=C(c1ccc2c(c1)OCCO2)N1CCN(c2ccc(C(F)(F)F)cn2)CC1	FMDV inh inconclusive, HCMV antiviral -60 (no result: HCV inh)
COc1ccc(CCNC(=O)COc2coc(CN3c4ccccc4CC3C)cc2=O)cc1OC (stereo unspecified)	FMDV inh 22µM, HCV inh 11µM, HCMV antiviral inconclusive
CCN(CC)c1cc(C)c2cc(NC(=O)c3cccc(OC)c3OC)ccc2n1	HCMV antiviral inconclusive (no result: HCV inh)
Cc1nnc(NC(=O)c2nc(S(=O)(=O)Cc3ccccc3)ncc2Cl)s1	FMDV inh 5.6µM, HCV inh 10µM, HCMV antiviral -110
C[C@H](CO)N1C[C@H](C)[C@@H](CN(C)CC2CCCCC2)Oc2c(NC(=O)Cc3ccccc3)cccc2C1=O	VACV Venus inh 10µM, Vaccinia mCherry inconclusive, HCV inh inconclusive
CCCCC1CCC(C(=O)N(CCC(C)C)c2c(N)n(CCCC)c(=O)[nH]c2=O)CC1 (stereo unspecified)	VACV Venus inh 11.2µM, Vaccinia mCherry 15.8µM (no result: HCV inh)
CC(=O)Oc1ccc(-c2csc(Nc3ccccn3)n2)cc1	Vaccinia mCherry inconclusive (no result: HCV inh)
O=[N+]([O-])c1ccc(N2CCN(Cc3ccc4c(c3)OCO4)CC2)nc1	Vaccinia mCherry inconclusive, FMDV inh inconclusive, HCV inh inconclusive
COc1ccc(-n2nc(C(=O)Nc3ccc(C(C)=O)cc3)nc2-c2ccccc2)cc1	none (no result: HCV inh)
O=C(Nc1ccncc1)Nc1ccc(Cl)cc1	HCMV antiviral -72
COc1ccc(OC)c(S(=O)(=O)Nc2cccc3ccccc23)c1	none
Cc1ccc(S(=O)(=O)c2[nH]c(-c3ccccc3)nc2SC(C)C(=O)O)cc1 (stereo unspecified)	none (no result: HCV inh)
COc1cc2c(C#CCCO)c(-c3ccsc3)oc(=O)c2cc1OC	VACV Venus inh inconclusive, HCV inh 10µM
